Holding throughout (design): species or system human, MV4-11 + K-562 + COLO205 + SK-N-BE2 + OVCAR-8
The subject of one test is EPHA1. The note with it: read-out: apparent Kd, compound concentrations: 100 nM and 1000 nM (sheet 'Samples'), n = 1.
In the next test the test system is SIK2. As to conditions: read-out: apparent Kd, n = 1.
A further test has as its system EGFR. As to conditions: read-out: apparent Kd, compound concentrations: 100 nM and 1000 nM (sheet 'Samples'), n = 1.
In a further test the test system is TNK1. The note with it: read-out: apparent Kd, n = 1.
The subject of the next test is ZAK. The note with it: read-out: apparent Kd, compound concentrations: 100 nM and 1000 nM (sheet 'Samples'), n = 1.
In another test the test system is ACAD11. The note with it: read-out: apparent Kd, n = 1.
In a further test the test system is ACVR1B. As to conditions: read-out: apparent Kd; compound concentrations: 100 nM and 1000 nM (sheet 'Samples'), CATDS: 0.14344642008730599; n = 1.
The subject of another test is MAPK14. As to conditions: read-out: apparent Kd, n = 1.
Another test deals with CSK. As to conditions: read-out: apparent Kd, compound concentrations: 100 nM and 1000 nM (sheet 'Samples'), n = 1.
The subject of another test is AURKB. As to conditions: read-out: apparent Kd, n = 1.
The test system of another test is LYN. The note with it: read-out: apparent Kd, compound concentrations: 100 nM and 1000 nM (sheet 'Samples'), n = 1.
The test system of the next test is SRC. As to conditions: read-out: apparent Kd, compound concentrations: 100 nM and 1000 nM (sheet 'Samples'), n = 1.
The test system of another test is GSK3A. As to conditions: read-out: apparent Kd; compound concentrations:100 nM and 1000 nM (sheet 'Samples'); n = 1.
Another test concerns GSK3B. The note with it: read-out: apparent Kd; compound concentrations:100 nM and 1000 nM (sheet 'Samples'); n = 1.
The subject of a further test is ACVR1. As to conditions: read-out: apparent Kd; compound concentrations: 100 nM and 1000 nM (sheet 'Samples'), CATDS: 0.23402364017956601; n = 1.
A further test concerns DDR1. The note with it: read-out: apparent Kd; compound concentrations:100 nM and 1000 nM (sheet 'Samples'); n = 1.
In a further test the test system is FLT3. As to conditions: read-out: apparent Kd; compound concentrations: 100 nM and 1000 nM (sheet 'Samples'), CATDS: 0.15169843184363399; n = 1.
[1] abbreviates: compound concentrations:100 nM and 1000 nM (sheet 'Samples').

Where two headings read alike, the source gives them in different places.

For `Fc1cc(Cl)ccc1Nc1ccnc2cc(-c3ccc(CN4CCOCC4)o3)ccc12` [GW560109X], the potency estimated from few doses with EPHA1 (CATDS: 7.1072488518175297E-2) was 0.699 µM; in the test with SIK2 (compound concentrations: 100 nM and 1000 nM (sheet 'Samples'), CATDS: 7.4326552669870996E-2), 0.63 µM.

With `CC(=O)N1CCN(c2ccc(Nc3nccc(-c4sc(C(C)C)nc4-c4cccc(NS(=O)(=O)c5ccccc5)c4)n3)cn2)CC1` [GSK1645872A], the potency estimated from few doses in the test with EGFR (CATDS: 3.0506753540730399E-2) is 0.71 µM; in the test on TNK1 (compound concentrations: 100 nM and 1000 nM (sheet 'Samples'), CATDS: 4.1915160463804002E-2) it was 0.364 µM; with ZAK (CATDS: 2.8355440499728699E-2) it was 0.855 µM.

Take `COc1ccc(-c2nc3n(c2-c2ccncc2)CCC3)cc1.COc1ccc(-c2nc3n(c2-c2ccncc2)CCC3)cc1.O=S(=O)(O)O.O=S(=O)(O)O` [SKF-104493-B2]: the potency estimated from few doses in the test on ACAD11 (compound concentrations: 100 nM and 1000 nM (sheet 'Samples'), CATDS: 0.103649602140053) was 2.1 µM; with ACVR1B it was 1.03 µM; in the test with MAPK14 (compound concentrations: 100 nM and 1000 nM (sheet 'Samples'), CATDS: 0.181046976908248) it was 0.687 µM.

`CC(=O)N1CCN(c2ccc(Nc3nccc(-c4sc(C(C)C)nc4-c4cccc(NS(=O)(=O)c5cccc(Cl)c5)c4)n3)cn2)CC1` [GSK1660437A]: the potency estimated from few doses in the test on CSK (CATDS: 5.27130468240418E-2) is 0.741 µM; with TNK1 (compound concentrations: 100 nM and 1000 nM (sheet 'Samples'), CATDS: 7.10025614221442E-2), 0.418 µM; in the test with ZAK (CATDS: 3.4947671861574499E-2), 2.31 µM.

Regarding `Cn1cc(-c2cnc(N)c3c(-c4ccc5c(c4)CCN5C(=O)Cc4ccccc4)csc23)cn1` [GSK2593074A], the potency estimated from few doses in the test with AURKB (setting [1]) was 0.692 µM.

In the case of `CC(C)c1nc(-c2cccc(NS(=O)(=O)c3c(F)cccc3F)c2F)c(-c2ccnc(Nc3ccc(N4CCOCC4)nc3)n2)s1` [GSK2008607A], the potency estimated from few doses was 0.262 µM with CSK (CATDS: 4.1008032947333198E-2); 0.679 µM in the test on EPHA1 (CATDS: 2.5663443213215401E-2); 0.715 µM in the test with LYN (CATDS: 2.5134529621639101E-2); 0.0827 µM in the test with TNK1 (compound concentrations: 100 nM and 1000 nM (sheet 'Samples'), CATDS: 8.7218482008179707E-2).

`Cn1cc(-c2ccc3c(c2)CCN3C(=O)Cc2cccc(Cl)c2)c2c(N)ncnc21` [GSK2606590A]: the potency estimated from few doses with AURKB (compound concentrations: 100 nM and 1000 nM (sheet 'Samples'), CATDS: 0.34532909823612901) was 0.968 µM.

In the case of `N#Cc1cnc2cc(-c3cnc(CNCCN4CCOCC4)s3)ccc2c1Nc1ccc(Oc2ccccc2)cc1` [GW664114X], the potency estimated from few doses was 0.448 µM in the test with CSK (CATDS: 6.7492290868603394E-2), 2.09 µM in the test with EGFR (CATDS: 4.1929469071091803E-2), 0.562 µM in the test with LYN (CATDS: 6.1309680787230501E-2) and 0.293 µM with SRC (CATDS: 8.2949353782893101E-2).

As for `COc1cc2ncn(-c3cc(OCc4ccncc4)c(C(N)=O)s3)c2cc1OC` [GSK336313A], the potency estimated from few doses in the test with ACAD11 (setting [1]) is 1.4 µM.

For `Cl.Cn1c(=O)c(Cc2ccc(F)cc2F)cc2cnc(NC3CCOCC3)nc21` [RO3308757-001], the potency estimated from few doses is 0.484 µM in the test on GSK3A; 0.745 µM in the test on GSK3B; 0.442 µM in the test with MAPK14 (setting [1]); 0.812 µM in the test on SIK2 (setting [1]); 0.177 µM in the test with TNK1 (setting [1]).

In the case of `Cc1ccc(O)cc1Nc1ccnc2ccc(C(C)(C)C)cc12` [GW856805X], in the test on EPHA1 (CATDS: 0.48562635988047498), the potency estimated from few doses was 0.00103 µM.

In the case of `CS(=O)(=O)c1ccc(-c2cnc(N)c(C(=O)Nc3ccccc3)n2)cc1` [VE-821], the potency estimated from few doses with ACAD11 (compound concentrations: 100 nM and 1000 nM (sheet 'Samples'), CATDS: 0.28747433490732499) was 0.334 µM; in the test on ACVR1 it was 0.475 µM.

For the molecule `CNc1nccc(-c2c(-c3ccc(F)cc3)ncn2C2CCN(C)CC2)n1` [SB-222903], the potency estimated from few doses with DDR1 is 0.348 µM; in the test on MAPK14 (compound concentrations: 100 nM and 1000 nM (sheet 'Samples'), CATDS: 0.13479921836841699) it was 0.0299 µM.

With `c1ccc(Oc2ccc(Nc3ccnc4cc(-c5ccc(CN6CCCCC6)o5)ccc34)cc2)nc1` [GW567143X], the potency estimated from few doses is 1.18 µM with AURKB (compound concentrations: 100 nM and 1000 nM (sheet 'Samples'), CATDS: 3.8957530355760599E-2); 0.315 µM in the test on EPHA1 (CATDS: 6.2167566437911E-2); 0.0609 µM with FLT3; 0.956 µM with LYN (CATDS: 4.1336056970238899E-2); 0.464 µM in the test on SRC (CATDS: 5.3011588623511699E-2); 2.21 µM in the test with ZAK (CATDS: 3.3669776805855603E-2).

(Values after publication PMC11062922 (Nature Chemical Biology, 2023).)
